Bioassay records deposited in PubChem BioAssay by several laboratories.
TROY signal inh: inhibitors of TROY-dependent NF-kB signaling; Q293 LMP1-TROYcd NF-kB luciferase reporter, 4 h; inhibition, % at 10 µM; hit rate 0.98% among 360,000;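 active = compounds whose plate-normalised and pattern-corrected inhibition of the luciferase reporter signal at the single screening dose is 50% or more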
TWEAK Fn14 block: inhibitors of TWEAK-Fn14 interaction signaling; TWEAK-stimulated Fn14 reporter cells, luciferase luminescence, 8 h; inhibition, % at 10 µM; hit rate 2% among 360,000; AID 1159606; in the data active = inhibition above about 50%
HSP90 inh: HSP90 refolding inhibition in rabbit reticulocyte lysate | luciferase refolding luminescence, 3 h | inhibition, % at 5.6 µM | hit rate 0.91% among 290,000;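 active = inhibition above the screen-wide mean plus 3 SD, computed separately per campaign, cut at about 16% in these data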;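 note: 0% = DMSO wells and 100% = 60 µM geldanamycin wells; inhibitors lower the luminescence because luciferase stays unfolded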
LGR2 antag: inhibitors of bursicon-induced Drosophila LGR2 receptor cAMP signaling | HEK293 LGR2, CRE-luciferase, bursicon-stimulated, 4 h | inhibition, % at 9.99 µM | hit rate 0.35% among 380,000;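 active = drop in luminescence signal, shown as inhibition above about 50% in the replicate tests, limit read from the data, passing the limit was not always enough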;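 note: agonist challenge used bursicon conditioned medium at about half maximal strength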
The depositor's hits bear a star; ? = inconclusive; · = no result given. Hits are enriched below; roughly 2.2% of the tested compounds scored in any of these assays.

SMILES | TROY signal inh | TWEAK Fn14 block | HSP90 inh | LGR2 antag
CCc1ccc(-c2nc(CSCC(=O)N3CCN(c4ccccn4)CC3)c(C)o2)cc1 | 62* | 81* | 1 | ·
COC(=O)c1c(C)oc2ccc(N(C(=O)c3ccncc3)S(=O)(=O)c3ccc(C)cc3C)cc12 | 66* | 80* | -4 | 15
CSc1nnc(-c2ccccc2N=Cc2c(C)[nH]n(-c3ccc4ccccc4c3)c2=O)c(=O)[nH]1 | -33 | -3 | 6 | 9
CCN1[C@@H]2c3ccc(C4=CCCCC4)c(=O)n3C[C@H]1[C@H](CO)[C@H]2C(=O)N1CCCCC1 | · | · | · | -15
COC(=O)c1nc(NNC(=O)c2ccccc2)sc1-c1ccccc1 | -6 | 82* | 4 | -11
Cc1ccccc1S(=O)(=O)NCC[C@@H]1CC[C@@H](NC(=O)C2CCC2)[C@@H](CO)O1 | · | · | · | -16
CC(C)CC#Cc1ccc([C@H]2[C@@H](CO)N3C(=O)CN(C(=O)c4cnccn4)C[C@H]23)cc1 | · | · | · | 9
COCC(=O)N(C)C[C@@H]1Oc2ncc(-c3ccc(F)cc3)cc2C(=O)N([C@@H](C)CO)C[C@H]1C | · | · | · | -2
CN1C(=O)c2cc(NC(=O)C3CCCCC3)ccc2OC[C@H]2O[C@H](CC(=O)NCC3CCCCC3)CC[C@@H]21 | · | · | · | 7
C[C@@H]1CN([C@H](C)CO)C(=O)c2cccc(NS(=O)(=O)c3cn(C)cn3)c2O[C@H]1CN(C)Cc1ccc(C(F)(F)F)cc1 | · | · | · | 14
O=C(NC1CCC1)[C@H]1[C@H](CO)[C@H]2Cn3c(ccc(-c4ccc(F)cc4)c3=O)[C@@H]1N2Cc1cocn1 | · | · | · | -2
CC1CCc2nc3ccccc3c(C(=O)OCC(=O)NC3CCS(=O)(=O)C3)c2C1 (stereo not drawn) | -5 | 2 | 1 | -7
O=[N+]([O-])c1ccc(/C=N/NC(=S)Nc2ccccc2F)o1 | -45 | -3 | 6 | -35
Cc1ccc(S(=O)(=O)N(C)C[C@H]2OCCCC[C@@H](C)Oc3ccc(NS(=O)(=O)c4ccccc4)cc3C(=O)N([C@@H](C)CO)C[C@@H]2C)cc1 | · | · | · | 0
O=C(c1cc(Cl)ccc1Cl)N1CCN(Cc2ccccc2)CC1 | 18 | -8 | -5 | -5
O=C(Nc1nc2ccccc2[nH]1)c1cccc([N+](=O)[O-])c1 | -58 | 2 | 3 | -57
Cc1ccccc1N=C1SC(CC(=O)Nc2ccc3ccccc3c2)C(=O)N1Cc1ccccn1 (stereo not drawn) | 27 | 72* | -4 | 10
O=C(N/N=C(\CC(=O)c1cccs1)C(F)(F)F)c1ccncc1 | 3 | -12 | 2 | 14
O=C(CS(=O)c1ccc(C(F)(F)F)cc1[N+](=O)[O-])Oc1ccccc1 (stereo not drawn) | 12 | -12 | 7 | ·
CC(C)c1ccc(C2C3=C(CC(C)(C)CC3=O)NC3=C2C(=O)c2ccccc23)cc1 (stereo not drawn) | 36 | 61* | 0 | 36
CCc1nc(N2CCN(C(=O)c3ccccc3)CC2)c2c3c(sc2n1)CCCC3 | 32 | 28 | 2 | 29
CCOC(=O)/C=C/C(=O)Nc1cc(S(=O)(=O)Nc2ccc(OC)cc2)ccc1N1CCOCC1 | 25 | 56* | · | -5
COc1ccc(C(=O)Nc2ccccc2C(N)=O)cc1 | -45 | -16 | -7 | -14
C=CCn1c(SCC(=O)Nc2sccc2C(N)=O)nc2ccccc2c1=O | 34 | 46 | -2 | -14
O=c1[nH]c(-c2ccccn2)nc2sc(-c3ccccc3)cc12 | 26 | 100* | -3 | 32
SMILES | TROY signal inh | TWEAK Fn14 block | HSP90 inh | LGR2 antag
C[C@H]1CCCCO[C@H](CN(C)C(=O)Nc2ccc(C(F)(F)F)cc2)[C@@H](C)CN([C@@H](C)CO)C(=O)c2cc(NC(=O)NC3CCCCC3)ccc2O1 | · | · | · | 12
O=S(=O)(Nc1ccc(Cl)cc1NS(=O)(=O)c1ccccc1)c1ccccc1 | 51* | -4 | · | 21
Cc1cccc(-c2noc(-c3ccc4c(c3)OCO4)n2)c1 | 42 | 57* | 1 | 66*
Cc1ccc(NC(CC(=O)c2ccccc2)C(=O)O)cc1Cl (stereo not drawn) | 19 | 29 | 5 | -66
O=C(Nc1nc2ccc(Br)cc2s1)c1ccco1 | -28 | 46 | 3 | 42
Cc1ccc(O)c(-c2[nH]ncc2C(=O)c2ccc(Br)cc2)c1 | 65* | 16 | 5 | -5
O=C(Nc1cccc(S(=O)(=O)N2CCCCC2)c1)Nc1ccc(Cl)cc1Cl | 59* | 83* | -4 | 39
Cc1cccc(CNS(=O)(=O)c2ccc(-c3ccc(=O)[nH]n3)s2)c1 | 8 | -21 | 1 | -13
Cc1cc(C)cc(NS(=O)(=O)c2ccc(-c3cnc(C4CC4)o3)cc2)c1 | 56* | 42 | 5 | -26
Cc1ccc(S(=O)(=O)Nc2ccc3c(c2)CC(=O)N([C@H](C)CO)C[C@H](C)[C@@H](CN(C)CC2CCCCC2)O3)cc1 | · | · | · | -18
Cc1ccc2nc(-c3sc4nc(C)ccc4c3N)[nH]c2c1 | 25 | 71* | 12 | ·
O=C(O)CN1C(=O)/C(=C\c2cn(-c3ccccc3)nc2-c2ccccc2)SC1=S | -6 | 2 | -3 | ·
COC(=O)c1ccc(NC(=O)c2ccccc2C(=O)Nc2ccc(C(=O)OC)cc2)cc1 | -39 | -30 | · | ·
O=C(Cn1cc(/C=C\[N+](=O)[O-])c2ccccc21)Nc1ccccc1 | 6 | -1 | 5 | 67*
C=C1C(=O)CC2=C1[C@](Cc1ccc(F)cc1)(C(=O)OC)N(C(=O)c1ccccc1)C2 | -10 | 16 | · | 4
Cc1nc(Nc2nc(-c3ccccc3)cc(=O)[nH]2)nc2ccccc12 | 13 | 2 | 6 | 63*
O=C(COc1ccccc1)NNc1nc2ccccc2s1 | 85* | 70* | 14 | -3
COc1cccc(N2CCN(C(C)C(=O)NC34CC5CC(CC(C5)C3)C4)CC2)c1 (stereo not drawn) | 4 | 90* | -2 | 5
C[C@@H]1CN([C@@H](C)CO)C(=O)c2cc(NC(=O)NC3CCCCC3)ccc2O[C@@H](C)CCCCO[C@H]1CN(C)Cc1ccc(Cl)c(Cl)c1 | · | · | · | -4
CC(=O)N(C)C[C@@H]1Oc2cc(-c3ccccc3F)ccc2S(=O)(=O)N([C@@H](C)CO)C[C@H]1C | · | · | · | -5
Cc1ccc(S(=O)(=O)Nc2nnc(CC(C)(C)C)s2)cc1 | -22 | 109* | 4 | -8
CC(C1CC1)N(Cc1ccccc1)C(=S)Nc1ccccc1Cl (stereo not drawn) | 86* | 7 | 4 | -16
O=C(Nc1ccccc1)N1CCNCC1 | 90* | 8 | 1 | 20
COc1cccc(N2CCN(C(=O)CCCCCNc3nc(=S)[nH]c4ccccc34)CC2)c1 | 70* | 53* | -2 | ?
C[C@H](CO)N1C[C@H](C)[C@@H](CN(C)C(=O)Nc2ccc3c(c2)OCO3)Oc2c(NC(=O)CCCCCC(=O)Nc3ccccc3N)cccc2C1=O | · | · | · | -2
Cc1ccnc(NC(=O)c2cc3ccccc3o2)c1 | 60* | 91* | · | 77*
